# Biological target: Neuropilin-1 (Homo sapiens) (UniProt O14786)
# Experiment: blockers of CendR peptide binding to NRP-1 – biochemical, FP and AlphaScreen panel, dose response (AID 651650)
# Conditions: NRP-1 b1b2 / RPARPAR peptide binding, FP or AlphaScreen; run 1, at 100 µM (top of the series)
# Neuropilin-1 (Homo sapiens), sequence (O14786 whole entry, looked up): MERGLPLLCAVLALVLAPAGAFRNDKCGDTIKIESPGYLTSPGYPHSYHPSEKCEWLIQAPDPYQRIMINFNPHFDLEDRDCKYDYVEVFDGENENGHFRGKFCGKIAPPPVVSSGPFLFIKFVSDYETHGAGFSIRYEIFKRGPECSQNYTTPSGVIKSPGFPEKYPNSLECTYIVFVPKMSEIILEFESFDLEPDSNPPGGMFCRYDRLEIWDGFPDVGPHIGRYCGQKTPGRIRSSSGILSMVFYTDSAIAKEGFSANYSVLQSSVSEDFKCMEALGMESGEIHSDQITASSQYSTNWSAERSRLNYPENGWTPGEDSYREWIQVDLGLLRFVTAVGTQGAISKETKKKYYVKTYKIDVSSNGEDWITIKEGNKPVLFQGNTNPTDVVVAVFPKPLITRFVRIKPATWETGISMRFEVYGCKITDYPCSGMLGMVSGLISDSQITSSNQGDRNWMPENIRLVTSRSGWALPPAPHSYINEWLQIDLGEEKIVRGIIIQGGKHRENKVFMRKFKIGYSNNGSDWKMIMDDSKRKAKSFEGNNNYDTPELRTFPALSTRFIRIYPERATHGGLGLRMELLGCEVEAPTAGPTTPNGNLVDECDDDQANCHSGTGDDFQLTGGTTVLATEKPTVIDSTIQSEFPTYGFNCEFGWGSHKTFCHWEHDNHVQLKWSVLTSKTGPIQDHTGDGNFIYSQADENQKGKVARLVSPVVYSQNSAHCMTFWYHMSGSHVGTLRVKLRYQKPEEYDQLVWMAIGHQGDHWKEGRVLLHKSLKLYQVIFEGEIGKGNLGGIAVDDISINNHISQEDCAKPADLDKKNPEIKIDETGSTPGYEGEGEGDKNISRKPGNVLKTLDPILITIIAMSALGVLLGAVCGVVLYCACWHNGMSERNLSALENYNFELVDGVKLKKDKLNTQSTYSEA
row,SMILES,inhibition [%]
1,NC1=NC[C@@H](Cc2ccc(O)cc2)N1CCCCC1CCCCC1,26.5
2,Cn1c(=O)c2c(nc(OCc3cccnc3)n2Cc2ccccc2)n(C)c1=O,66.1
3,COc1ccc(C(C(=O)NC(C)(C)C)N(C(=O)CCC(=O)Nc2cc(C)on2)c2c(C)cccc2C)cc1 (stereo not given),42.7
4,OCCC1CCCCN1CC(O)COCc1ccc(Cl)cc1 (stereo not given),22.3
5,NS(=O)(=O)c1cccnc1Nc1cccc(Cl)c1Cl,14.4
6,CCOC(=O)C1(O)CC(C)=NN1C(=O)c1cccc(Br)c1 (stereo not given),35.1
7,COc1ccc(/C=N/NC(=O)c2cc(C(C)(C)C)[nH]n2)cc1COc1ccc(F)cc1F,26
8,N/C(CSc1ccc(Cl)cc1)=N\S(=O)(=O)c1ccc(Cl)cc1,37.6
9,CC(=O)NCCNc1nc(NC(C)C)nc2ccsc12,-4.88
10,CNc1nc(-c2ccc3c(c2)CCN3C(=O)c2ccccc2F)cs1,14.5
11,CSc1cccc(CN2CCN(Cc3ccccc3)C(CCO)C2)c1 (stereo not given),48.8
12,Cc1ccc(S(=O)(=O)NCC(=O)N(c2ccccc2)C(C(=O)NCc2ccccc2)c2ccco2)cc1 (stereo not given),-4.65
13,CCOC(=O)c1c2ccc(OCC(=O)NN)cc2n2ccccc12,-1.02
14,Cc1csc(NC(C)c2nc3cc(C(F)(F)F)ccc3n2CCCO)n1 (stereo not given),89.7
15,CCC1Nc2ncnc(N3CCCCC3)c2N(Cc2ccc(C)cc2)C1=O (stereo not given),18.8
16,COC(=O)CCCC1=CC2=CC(=O)C(C)(OC(=O)c3cccs3)C(=O)C2=CN1CCCCO (stereo not given),38.6
17,NS(=O)(=O)c1ccc(CNC(=S)NCc2ccc(F)cc2)cc1,42.3
18,CCOc1ccc(C2CC(c3ccc(CC)cc3)n3nc(N)nc3N2)cc1 (stereo not given),4.44
19,CCOc1ccc(-n2c(Cc3cc(=O)[nH]c(=O)[nH]3)nnc2SC(C)C)cc1,59.6
20,COc1ccc(C2CC(C(F)(F)F)n3nc(C(=O)O)c(Cl)c3N2)cc1OC (stereo not given),46.4

# — PubChem BioAssay AID651650 (Sanford-Burnham Center for Chemical Genomics, 2012)
